Results filed as inconclusive are left out. Calls of active or inactive are those of the source. Calls follow the shape of the dose curve; as a rule, active = well fitted inhibition curve with a large enough effect; inconclusive = small, poorly fitted or top-dose-only effect; inactive = flat fitted curve, though single readings scatter.
Molecular target: Tyrosyl-DNA phosphodiesterase 1 (Homo sapiens) (UniProt Q9NUW8)
Assay: Confirmation Assay for Inhibitors of Tyrosyl-DNA Phosphodiesterase (TDP1) (AID 489007); also: nearly all actives have a fitted effect of over 40% in size
Conditions: recombinant human TDP1 enzymatic activity, dose-response
Outline: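 Compounds are preincubated 15 min at room temperature with 1 nM recombinant human Tdp1. The reaction starts on adding 15 nM FITC-phosphotyrosine DNA substrate, runs 5 min, and is detected by AlphaScreen beads after 10 min.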
Potency is read from the fitted curve at half-maximal effect.

Chain of Tyrosyl-DNA phosphodiesterase 1 (Homo sapiens) (Q9NUW8 whole entry, looked up): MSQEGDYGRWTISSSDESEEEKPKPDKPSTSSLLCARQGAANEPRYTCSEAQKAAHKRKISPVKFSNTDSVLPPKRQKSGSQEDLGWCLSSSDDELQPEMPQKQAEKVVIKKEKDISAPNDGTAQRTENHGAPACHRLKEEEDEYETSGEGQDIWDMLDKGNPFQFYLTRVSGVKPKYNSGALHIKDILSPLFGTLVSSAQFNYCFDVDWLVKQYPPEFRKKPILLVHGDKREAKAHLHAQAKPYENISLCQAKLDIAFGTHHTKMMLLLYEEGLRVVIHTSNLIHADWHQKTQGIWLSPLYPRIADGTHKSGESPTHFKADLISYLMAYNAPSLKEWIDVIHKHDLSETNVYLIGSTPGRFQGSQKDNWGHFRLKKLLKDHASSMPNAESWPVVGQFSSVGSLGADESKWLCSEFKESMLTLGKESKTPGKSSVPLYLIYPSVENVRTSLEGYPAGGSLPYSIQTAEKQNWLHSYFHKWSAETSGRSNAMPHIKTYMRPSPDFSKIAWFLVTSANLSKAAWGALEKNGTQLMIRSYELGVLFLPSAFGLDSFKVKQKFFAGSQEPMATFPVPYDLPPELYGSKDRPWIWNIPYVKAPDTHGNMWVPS

COc1ccc(C(=O)CC(=O)c2ccc(C(C)(C)C)cc2)cc1
Potency: 25.1 µM (active)

O=c1oc2c(O)c(O)cc3c(=O)oc4c(O)c(O)cc1c4c23
Potency: 0.004 µM (active)
